Assay results from PubChem BioAssay (EPA / NIEHS).
Activity calls are given as the source filed them. The calls were made as follows: active = hit-call score of the fitted dose curve at least 0.9, where 1 is the maximum; inactive = score below 0.9.

These molecules were tested on Basic fibroblast growth factor (bFGF), FGF2 (gene 2247) (assay: BSK_MyoF_bFGF: BioMAP Diversity Plus: MyoF Assay for Basic fibroblast growth factor (bFGF) Biomarker Activity (AID 2284246)). Settings: primary human lung fibroblasts.
Method in brief: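 Primary human lung fibroblast culture, 24 h compound exposure; ELISA read-out of bFGF. Positive-direction fit vs DMSO baseline. Cytotoxicity: SRB stain (0.1% SRB, 10% TCA fixation, 560 nm) in parallel wells.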

Row | Compound | outcome | AC50
1 | CC1OC1C1CCC2(C)OC2C1 (centres undefined) | inactive | 
2 | N#[N+]c1ccc2c(S(=O)(=O)[O-])cccc2c1O | inactive | 
3 | COc1ccc2nc(N)sc2c1 | inactive | 
4 | CCCCCCCCCCCCCCCC[N+](C)(C)CC |  | 8.45 µM (active)
5 | C#CC1(O)CC[C@H]2[C@@H]3CCC4=CCCC[C@@H]4[C@H]3CC[C@@]21C (some centres undefined) |  | 33 µM (active)
6 | O=C(Nc1ccccc1SSc1ccccc1NC(=O)c1ccccc1)c1ccccc1 | inactive | 
7 | CCOc1nc(F)cc2nc(S(=O)(=O)Nc3c(Cl)cccc3C(=O)OC)nn12 | inactive | 
8 | O=Nc1ccc(O)cc1 | inactive | 
9 | CCCCCCCCc1ccc(Nc2ccc(CCCCCCCC)cc2)cc1 | inactive | 
10 | O=c1c2ccccc2oc2ccccc12 | inactive | 
11 | c1ccc2c(c1)ccc1ncccc12 | inactive | 
12 | C=CCOc1c(Br)cc(Br)cc1Br |  | 34 µM (active)
13 | C=CCOCC(O)CCl (centres undefined) | inactive | 
14 | CCO[Si](CCCN=C=O)(OCC)OCC | inactive | 
15 | C/C=C\C/C=C/CCCCCCCCOC(C)=O | inactive | 
16 | c1ccc(-c2ccccn2)nc1 | inactive | 
17 | O=C(Cl)c1cc(C(=O)Cl)cc(C(=O)Cl)c1 |  | 36.9 µM (active)
18 | c1ccc2c(c1)ccc1cc3c(ccc4ccccc43)cc12 | inactive | 
19 | CCCCNc1ccc(NCCCC)c2c1C(=O)c1ccccc1C2=O | inactive | 
20 | CCCCC(CC)COC(=O)c1ccccc1O (centres undefined) | inactive | 
21 | CC(C)(c1cc(Br)c(OCCO)c(Br)c1)c1cc(Br)c(OCCO)c(Br)c1 |  | 9.52 µM (active)
22 | CC(C)C(=O)C(C)C | inactive | 
23 | CCCCC/C=C\C/C=C\CCCCCCCC(=O)OC | inactive | 
24 | C=CC(=O)OCC(Br)CBr (centres undefined) |  | 37.5 µM (active)
25 | COCc1c(C(C)C)nc(C(C)C)c(/C=C/[C@@H](O)C[C@@H](O)CC(=O)O)c1-c1ccc(F)cc1 | inactive | 
26 | S=C(NC1CCCCC1)NC1CCCCC1 | inactive | 
27 | C=CC=CC=CCCCCC | inactive | 

Each molecule was assayed on Collagen IV, COL4A1 (gene 1282) (assay: BSK_MyoF_CollagenIV: BioMAP Diversity Plus: MyoF Assay for Collagen IV Biomarker Activity (AID 2284247)). Settings: primary human lung fibroblasts.
Method in brief: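 ELISA read-out of Collagen IV in lung fibroblast cultures, 24 h post-dosing; gain of signal relative to DMSO vehicle baseline defines activity.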

Row | Compound | outcome | AC50
28 | CC1OC1C1CCC2(C)OC2C1 (centres undefined) | inactive | 
29 | N#[N+]c1ccc2c(S(=O)(=O)[O-])cccc2c1O | inactive | 
30 | COc1ccc2nc(N)sc2c1 | inactive | 
31 | CCCCCCCCCCCCCCCC[N+](C)(C)CC |  | 3.25 µM (active)
32 | C#CC1(O)CC[C@H]2[C@@H]3CCC4=CCCC[C@@H]4[C@H]3CC[C@@]21C (some centres undefined) | inactive | 
33 | O=C(Nc1ccccc1SSc1ccccc1NC(=O)c1ccccc1)c1ccccc1 | inactive | 
34 | CCOc1nc(F)cc2nc(S(=O)(=O)Nc3c(Cl)cccc3C(=O)OC)nn12 | inactive | 
35 | O=Nc1ccc(O)cc1 | inactive | 
36 | CCCCCCCCc1ccc(Nc2ccc(CCCCCCCC)cc2)cc1 | inactive | 
37 | O=c1c2ccccc2oc2ccccc12 | inactive | 
38 | c1ccc2c(c1)ccc1ncccc12 | inactive | 
39 | C=CCOc1c(Br)cc(Br)cc1Br |  | 5.88 µM (active)
40 | C=CCOCC(O)CCl (centres undefined) | inactive | 
41 | CCO[Si](CCCN=C=O)(OCC)OCC | inactive | 
42 | C/C=C\C/C=C/CCCCCCCCOC(C)=O | inactive | 
43 | c1ccc(-c2ccccn2)nc1 | inactive | 
44 | O=C(Cl)c1cc(C(=O)Cl)cc(C(=O)Cl)c1 |  | 30 µM (active)
45 | c1ccc2c(c1)ccc1cc3c(ccc4ccccc43)cc12 | inactive | 
46 | CCCCNc1ccc(NCCCC)c2c1C(=O)c1ccccc1C2=O | inactive | 
47 | CCCCC(CC)COC(=O)c1ccccc1O (centres undefined) | inactive | 
48 | CC(C)(c1cc(Br)c(OCCO)c(Br)c1)c1cc(Br)c(OCCO)c(Br)c1 |  | 9.43 µM (active)
49 | CC(C)C(=O)C(C)C | inactive | 
50 | CCCCC/C=C\C/C=C\CCCCCCCC(=O)OC | inactive | 
51 | C=CC(=O)OCC(Br)CBr (centres undefined) |  | 3.97 µM (active)
52 | COCc1c(C(C)C)nc(C(C)C)c(/C=C/[C@@H](O)C[C@@H](O)CC(=O)O)c1-c1ccc(F)cc1 | inactive | 
53 | S=C(NC1CCCCC1)NC1CCCCC1 | inactive | 
54 | C=CC=CC=CCCCCC | inactive | 
